The source of these data is PubChem BioAssay (NCI).

Common to all, as to test: NCI-60 one-dose screen, 48 h (100 = growth as untreated, 0 = no growth, -100 = all killed)
Details in all cases: 10 µM unless noted

The subject of assay [1] is OVCAR-8 ovarian.
Assay [2] concerns OVCAR-5 ovarian.
For assay [3], the system named is OVCAR-4 ovarian.
Assay [4] concerns SK-OV-3 ovarian.
Assay [5] relates to IGROV1 ovarian.
In assay [6] the test system is OVCAR-3 ovarian.
For assay [7], the system named is HS 578T breast.
Assay [8] relates to NCI/ADR-RES ovarian.
The test system of assay [9] is T-47D breast.
For assay [10], the system named is BT-549 breast.
For assay [11], the system named is MDA-MB-435 melanoma.
The test system of assay [12] is SW-620 colon.
Assay [13] concerns MCF7 breast.
The test system of assay [14] is HCT-116 colon.
In assay [15] the test system is KM12 colon.
The test system of assay [16] is HCC-2998 colon.

Compounds without any hit were thinned out: in the full panel of roughly 83,000, 20% have a hit.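 Step 1: grow cells in 96-well plates. Step 2: add test compound at a single concentration. Step 3: incubate 48 h. Step 4: record percent growth.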 Unmarked numbers belong to inactive results. Active and inactive are the calls of the source. Rule for the calls: active = growth percent below 10; inactive = the rest.

In the case of `CCCc1cc(=O)n2c(C(=O)Nc3ccccc3OC)c(C(=O)Nc3ccc(F)cc3)sc2n1`, the growth in [1] is 18.5% [30 µM]; in assay [2] it was 57.8% [30 µM]; in assay [3], 36.2% [30 µM]; in [4], 29.9% [30 µM]; in [5], -12.6% [30 µM] (active); in assay [6], 51.3% [30 µM]. The growth was 9.91% [30 µM] (active) in assay [7]; 24.8% [30 µM] in [8]; 85.4% [30 µM] in [9]; -14.2% [30 µM] (active) in assay [10]; 65.8% [30 µM] in assay [11]; 64.1% [30 µM] in [12]. The results for the growth in assay [13], in assay [14] and in assay [15] were 52.7% [30 µM], 27.2% [30 µM] and 76.6% [30 µM], respectively.
In the case of `COc1ccc2[nH]cc(/C=C3/C(=O)Nc4ccc(Cl)cc43)c2c1`, the growth was 52% in assay [1]; 78.1% in assay [2]; 51.5% in [3]; 22.5% in assay [4]; 54.4% in [5]; 18.1% in assay [6]. Besides, the growth in assay [7] was 31.9%; in [8], 49.6%; in [9], 61.9%; in assay [10], 40.9%; in [11], 22.9%; in assay [12], 53.7%. Further, the growth in assay [13] is 40.7%; in assay [14] it was 13.5%; in assay [16] it was 43.9%; in assay [15], 3.07% (active).
`O=C(/C=C/c1ccccc1)CC(c1ccccc1)N1CCOCC1` (stereo unspecified): the growth in [1] was 85.1%; in [2], 98.7%; in assay [3], 105%; in assay [4], 98.4%; in assay [5], 91.8%; in assay [6], 78.9%. In addition, the growth in [8] is 104%; in assay [9] it was 81.3%; in assay [10], -79.4% (active); in assay [11] it was 11.8%; in [12], -16.7% (active); in assay [13], 11.1%. The values for the growth in [14], in assay [16] and in assay [15] were -97% (active), 20.8% and -81% (active), respectively.
As to `Cn1cc(-c2nc(-c3c[nH]c4ncc(F)cc34)cs2)c2cccnc21`, the growth was 105% in assay [1]; 93.4% in assay [2]; 82.2% in assay [3]; 109% in [4]; 108% in assay [5]; 117% in assay [6]. Further, the growth in [8] is 100%; in [9] it was 59.9%; in [10] it was 108%; in assay [11] it was 98.2%; in [12], 104%; in [13] it was 77.9%. In addition, the growth in assay [14] was 101%; in [16], 81.6%; in assay [15], 99.3%.
Take `Cc1cc(C)n2nc(SCC(=O)Nc3sc4c(c3C(N)=O)CCC4)nc2n1`: the growth in assay [1] is 112%; in assay [2], 97.1%; in assay [3], 122%; in assay [4], 118%; in assay [5], -2.56% (active); in assay [6] it was 123%. Besides, the growth in assay [7] was 121%; in assay [8], 102%; in [10] it was 99.6%; in assay [11], 108%; in assay [12], 100%; in [13], 107%. In addition, the values for the growth in [14] and in assay [15] were 97.2% and 114%, respectively.
Consider `CC(=O)n1c2ccccc2c2ccccc21`, for which the growth in [1] is 100%; in assay [2] it was 89.3%; in [3] it was 105%; in assay [4], 122%; in [5], 101%; in assay [6], 114%. In addition, the growth was 100% in assay [8]; 105% in assay [9]; 119% in assay [10]; 106% in [11]; 106% in assay [12]; 104% in [13]. The growth is 102% in [14], 96.1% in assay [16] and 114% in [15].
On to `CN1COc2ccc3ccccc3c2C1`, for which the growth in assay [1] is 93%; in assay [2], 77%; in assay [3], 91.7%; in [4] it was 103%; in assay [5] it was 86.3%; in [6], 98.9%. In addition, the growth in assay [8] was 89.8%; in [9], 88.2%; in assay [10], 98.1%; in [11] it was 106%; in assay [12], 99.7%; in assay [13] it was 91.8%. For the same compound, the results for the growth in assay [14], in [16] and in assay [15] were 93.1%, 93% and 105%, respectively.
For the compound `CC/C(=C\c1ccc(N(C)C)cc1)c1ccncc1`, the growth in [1] was 54.7%; in assay [2], 74%; in assay [3], 69.5%; in assay [4] it was 74.6%; in [5], 49.7%; in assay [6], 42.3%. Moreover, the growth in assay [8] was 8.26% (active); in [9], 40%; in [10], 65.8%; in [11], -6.41% (active); in assay [12] it was 19.9%; in assay [13] it was 28.8%. Moreover, the figures for the growth in assay [14], in assay [16] and in [15] were 22.2%, 66.6% and 20.4%, respectively.
On to `Cc1c(C(N)=O)sc2c1C(=O)N(Cc1ccccc1)C1=NN=C(c3ccc(Cl)cc3)CN12`, for which the growth in assay [1] is 18.1%; in assay [2], 57.2%; in assay [3], 48.6%; in [4], 58.5%; in [5], 42.6%; in assay [6], 31.5%. The growth in [7] was 78.2%; in assay [8] it was 9.99% (active); in assay [9], 63.4%; in assay [10], 58.2%; in [11] it was 66.3%; in [12], 57.5%. For the same compound, the growth was 37.8% in [13], 18.8% in assay [14], 40.9% in assay [16] and 42.6% in assay [15].
